TbPYK inhibitor – inhibitors of Trypanosoma brucei pyruvate kinase; actives 0.12% (n = 410,000); Potency, µM (highest dose often 76.8 µM), for the others: at the highest dose activity, negative = inhibition, actives largely listed as inhibitors; AID 624173; TbPYK enzyme, Kinase-Glo Plus ATP luminescence, 45 min; Q57TT1; further: potency means the concentration at half of the fitted maximal effect; nearly all actives have a fitted effect of over 50% in size
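Luminescence from Kinase-Glo Plus, added after a 45-minute room-temperature reaction, served as the end-point read-out. The enzyme and substrate were preincubated with compound before ADP (130 uM final) initiated turnover. Concentration-effect curves came from normalized qHTS data.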
FMDV inh – antivirals against foot and mouth disease virus; FMDV antiviral cell-based qHTS; Potency, µM (doses to about 57.9 µM), inactives show top-dose activity change, negative = inhibition, usual class: inhibitors; actives 1.2% (n = 410,000); AID 1159524; calls by dose curve; tested in HEK293T cells; further: read-out not given here; potency means the concentration at half of the fitted maximal effect; nearly all actives have a fitted effect of over 45% in size
HCMV antiviral – blocks human cytomegalovirus replication; HFF cells, HCMV-luciferase reporter, 72 h; hits give low values; activity change, negative = inhibition, % at 57.5 µM; actives 4.5% (n = 410,000); AID 1259415; in the data active means activity change below about -60%; inconclusive means no clear call, values can overlap the other calls; inactive means above about -39%
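After 16 h attachment at 37C, HFF cells received test compound and HCMV-luciferase (1 PFU/cell); reporter luminescence read 72 h later, data normalized against buffer-only and known inhibitor Salinomycin.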
Sm TGR inh – inhibitors of Schistosoma mansoni thioredoxin glutathione reductase | Potency, µM (doses to about 114 µM), inactives show at the highest dose activity change, negative = inhibition, most hits filed as inhibitors | actives 3% (n = 360,000) | Q962Y6 | purified TGR, DTNB reduction, TNB absorbance 405 nm; further: potency means the concentration at half of the fitted maximal effect; nearly all actives have a fitted effect of over 60% in size
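First, TGR (20 nM dispensed) and NADPH were mixed with compound. Second, a 15 min room-temperature incubation followed. Third, further NADPH and then DTNB were added to start the reaction. Finally, TNB absorbance was monitored kinetically.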
RE007 growth inh – less growth of the S. pombe RE007 Vpr strain; S. pombe RE007 Vpr strain, BacTiter-Glo ATP luminescence, 24 h; Potency, µM (doses to about 92.2 µM), without a hit: at the top dose activity change, negative = less growth, most hits filed as inhibitors; actives 0.21% (n = 360,000); AID 651644; active means well fitted falling curve with a large enough effect; inconclusive means small, poorly fitted or top-dose-only effect; inactive means no such curve, though single readings can be large or run the other way; further: potency means the concentration at half of the fitted maximal effect; nearly all actives have a fitted effect of over 50% in size
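Fission yeast strain RE007, carrying one chromosomally integrated HIV-1 vpr copy, was seeded at OD 0.01 in PMG+AL medium with 23 nL pinned compound. After 24 h at 30 °C and 99% humidity, viability was read by BacTiter-Glo luminescence.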
FBPA Giardia inh – Giardia lamblia aldolase inhibition | A8B2U2 | purified Giardia FBPA | Potency, µM (series often up to 59.6 µM), inactives show at the highest dose activity, negative = inhibition, hits mostly inhibitors | actives 0.71% (n = 290,000) | AID 2451; further: potency means the concentration at half of the fitted maximal effect; nearly all actives have a fitted effect of over 55% in size
Target sequence (A8B2U2 whole entry, looked up): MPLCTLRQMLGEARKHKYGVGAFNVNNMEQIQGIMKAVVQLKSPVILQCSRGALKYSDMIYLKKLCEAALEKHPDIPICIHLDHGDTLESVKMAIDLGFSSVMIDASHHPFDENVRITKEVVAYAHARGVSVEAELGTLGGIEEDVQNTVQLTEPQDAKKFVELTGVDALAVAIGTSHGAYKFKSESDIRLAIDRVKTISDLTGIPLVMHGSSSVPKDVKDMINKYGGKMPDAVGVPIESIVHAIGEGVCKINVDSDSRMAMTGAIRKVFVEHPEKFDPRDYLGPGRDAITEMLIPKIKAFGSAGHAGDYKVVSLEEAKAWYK
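40 nM FBPA preincubated 10 min at RT with compound (up to 57.5 uM final), then substrate plus GAPDH/TPI/NAD/arsenate coupling and diaphorase/resazurin added. Fluorescence read after 20 min at RT, 525/598 nm.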
Active calls of the source: *; ? = inconclusive; . = no result given; [ ] = another dose, or the depositor's remark. Compounds with a hit are over-represented: about 7.7% of the library has one in this group of screens. Unless noted, the call rests on the fitted dose curve; in most records, active means well fitted curve in the direction sought with a large enough effect; inconclusive means small, poorly fitted or top-dose-only effect, or another doubt; inactive means no such curve, though single readings can be large; an effect the other way counts as inactive or inconclusive. On the % scale 0 is the no-effect control and ±100 the full control effect.

SMILES	TbPYK inhibitor	FMDV inh	HCMV antiviral	Sm TGR inh	RE007 growth inh	FBPA Giardia inh
N=C(N)n1cccn1	-1.9%	.	.	.	.	.
CCc1ccc(-c2cc(C)no2)cc1S(=O)(=O)NCc1ccc(OC)c(OC)c1	-3.6%	2.7%	-11.0	-7.4%	6.1%	.
O=C(Nc1ccc(Cl)cc1)NC1CCCC1Cc1ccco1 (stereo not given)	-2.2%	0.0%	.	44.7µM*	7.3%	-24.6%
COc1cc(Cl)cc(/C=C/c2ccc3ccccc3n2)c1OC(C)=O	-7.4%	-18.3%	-11.8	-12.5%	2.4%	-5.5%
COc1cccc(CSc2nc3n(n2)C(CC(C)C)C(C(=O)Nc2ccccc2C)=C(C)N3)c1 (stereo not given)	0.7%	0.4%	-1.3	3.9%	.	.
O=C(CSc1nnc(-c2cccnc2)n1Cc1ccccc1)NCc1ccco1	-1.3%	-8.9%	-28.2	12.6µM*	-9.3%	-3.7%
COc1cc(C(=O)Oc2ccccc2/C=N/NC(=O)c2ccc(Cl)cc2Cl)cc(OC)c1OC	-8.4%	14.7%	-99.7*	-3.6%	22.3%	-7.0%
CC(C)=CCC/C(C)=C/CO/N=C1/C[C@@H](O)[C@@H](O)[C@@H]2[C@@H]3C(=O)N(c4cccc(Oc5ccccc5)c4)C(=O)[C@H]3CC[C@@H]12	.	.	.	.	.	-3.2%[12.9 µM]
Cc1ccccc1Cn1c(CN2CCN(c3cc(Cl)ccc3C)CC2)nc2c1c(=O)[nH]c(=O)n2C	-2.7%	?	-27.0	-4.6%	.	.
CC(=O)c1c(C)[nH]c(C(=O)OCc2csc(CC(=O)Nc3ccccc3C)n2)c1C	-1.7%	20µM*	24.8	.	-10.7%	.
CCOC(=O)/C=C/C(=O)Nc1ccc(-c2nnc3n2CCCCC3)cc1	-17.0%	-6.7%	11.3	-28.4%	-10.4%	7.1%
CSc1ccccc1C(=O)NCc1nc(-c2cccc(NC(=O)c3ccoc3C)c2)oc1C	.	31.6µM*	.	.	.	.
COc1ccccc1NC(=O)c1ccc(NC(=O)COC(=O)C(C)C)cc1	-1.0%	-23.6%	-25.9	31.6µM*	-9.9%	-0.6%
CC(C)(C)NC(=O)C(c1ccc(Cl)cc1)N(Cc1ccco1)C(=O)CCl (stereo not given)	-13.9%	?	14.7	11.2µM*	-5.1%	-18.6%
Nc1nc(-c2cccs2)c(CC(=O)O)s1	-13.8%	1.3%	-19.4	39.8µM*	2.6%	-7.0%
Cc1[nH]c2ccccc2c1C(c1ccncc1)N1CCCCC1 (stereo not given)	-9.7%	-12.9%	18.2	1.78µM*	13.2%	2.2%
O=C(Nc1cccc(-c2csc(Nc3cccc(C(F)(F)F)c3)n2)c1)c1cc([N+](=O)[O-])cc(C(F)(F)F)c1	1.2%	39.8µM*	24.0	-1.1%	-9.8%	-0.1%
COc1cc(C2c3cc4c(cc3OC(Nc3ccc(C(=O)O)cc3)C2C)OCO4)cc(OC)c1OC (stereo not given)	-8.2%	-18.1%	-60.1*	.	-28.7%	.
O=C(O)Cc1ccc(NC(=O)c2ccc(NC(=O)c3ccco3)cc2)cc1	-0.7%	-3.6%	-7.6	?	-11.9%	-0.8%
COc1ccc(NC(=O)C2CCN(c3nc(-c4ccc(OC)cc4)no3)CC2)cc1	0.6%	-21.9%	-20.6	11.3%	2.5%	-0.5%
Cc1ccc(S(=O)(=O)Nc2ccccc2F)cc1C(=O)NNC(=O)c1ccccc1O	-2.4%	2.3%	-87.2*	-23.5%	15.7%	.
COc1cc(-c2nnc(-c3ccccc3)o2)cc(OC)c1OC	-11.4%	-16.3%	26.5	0.2%	-25.8%	-5.4%
Cc1ccc(-c2csc(N3CCC(NS(=O)(=O)c4ccc5c(c4)OCCO5)CC3)n2)cc1	-7.2%	?	-85.3*	9.8%	-10.9%	-8.4%
Cn1c(SCC(=O)c2ccc(-c3ccccc3)cc2)nnc1-c1ccco1	-0.5%	-2.1%	-4.9	6.31µM*	-4.6%	-28.2%
Cc1nc(N2CCCC2)c2c(C(=O)N3CCN(c4cc(Cl)ccc4C)CC3)c(C)oc2n1	4.2%	-21.0%	14.8	-1.1%	.	.
SMILES	TbPYK inhibitor	FMDV inh	HCMV antiviral	Sm TGR inh	RE007 growth inh	FBPA Giardia inh
COc1ccc(C(=O)Oc2cc3c4c(c2)C(C)=CC(C)(C)N4C(=O)C3=O)cc1OC	-8.4%	?	-13.8	-4.4%	-11.0%	-9.0%
Cn1cccc1C(=O)NC(=O)COC(=O)c1ccc(S(C)(=O)=O)cc1	7.6%	7.8%	28.6	.	12.8%	.
CCOC(=O)c1noc2nc(C)n(Cc3ccc([N+](=O)[O-])cc3)c(=O)c12	-2.5%	0.0%	-10.4	-0.5%	.	.
CCC(CC)C(=O)Nc1ccccc1C(=O)OCc1cc(=O)n2nc(C3CCCCC3)sc2n1	-5.3%	-17.0%	0.2	-4.8%	.	.
Cc1nn2c3c(cnc2c1-c1ccccc1)C(=O)CC(c1ccco1)C3 (stereo not given)	-1.4%	-9.0%	-26.8	35.5µM*	-2.0%	-9.4%
Cc1cc(/C=C2/NC(=O)NC2=O)c(C)n1-c1sc2c(c1C#N)CCCC2	-1.7%	-16.7%	-72.8*	?	7.9%	-13.8%
O=C(CCCOc1ccc(Cl)cc1Cl)Nc1ccncc1	-7.9%	.	-60.7*	-32.4%	-4.4%	-7.2%
NS(=O)(=O)c1ccc(NC(=O)CCC(=O)c2ccc(Cl)s2)cc1	-8.4%	10.3%	-95.0*	-4.7%	2.9%	6.2%
O=C1COc2ccc(-c3csc(NCCc4ccccc4)n3)cc2N1	0.2%	39.8µM*	14.9	-2.6%	15.9%	-24.0%
COc1ccc(N2C(=O)CC(NC3CCCCNC3=O)C2=O)cc1 (stereo not given)	-0.5%	-3.1%	23.2	20µM*	?	0.6%
Cc1ccc(-c2noc(C3CCCN(C(=O)C4CCCCC4)C3)n2)o1 (stereo not given)	-25.4%	0.0%	38.0	25.1µM*	5.2%	-4.4%
CC(=O)NC(CC(=O)Nc1ccc(S(=O)(=O)N2CCCC2)cc1)c1ccccc1 (stereo not given)	0.7%	-18.7%	13.8	-28.1%	-13.6%	-2.3%
COC(=O)[C@@H]1[C@@H](CO)[C@@H]2Cn3c(ccc(Br)c3=O)[C@H]1N2S(=O)(=O)c1ccccc1F	.	.	-6.2	.	.	.
Cn1c(-c2cccc(C(F)(F)F)c2)cc2cnc(Nc3ccc(F)cc3)cc21	.	.	-5.9	.	.	.
Cc1ccc(Cn2c(=O)n(CCc3ccccc3)c(=O)c3sc4ccccc4c32)cc1	-1.1%	36.7%	35.0	5.0%	.	.
COc1ccc(C2c3cc(OC)c(OC)cc3Cc3c4cc(OC)c(OC)cc4cc[n+]32)cc1OC (stereo not given)	.	-13.3%	.	.	.	0.6%
CCOc1ccc(CNC(=O)Cn2cc3c(n2)-c2c(oc(C(=O)N4CCOCC4)c2C)CC3)cc1	-0.2%	-29.8%	-63.2*	-13.3%	.	.
Fc1ccc(-c2csc3ncnc(N4CCN(c5ccccc5)CC4)c23)cc1	-1.2%	-29.0%	-61.9*	-3.3%	8.1%	3.0%
COc1ncc2nc(-c3cc(F)cc(F)c3)c(=O)n(-c3ccccc3)c2n1	.	8.5%	.	.	.	7.5%
Cc1c(C)c2c(c(C)c1OC(=O)CCC(=O)OCCO)CC[C@](C)(CCC[C@H](C)CCC[C@H](C)CCCC(C)C)O2	3.9%	.	.	.	.	.
COc1ccc(C(=O)Nc2nc(C)c3cc4c(cc3n2)OCO4)cc1	2.1%	25.1µM*	0.8	1.3%	1.0%	4.2%
O=C(CNc1cc(S(=O)(=O)N2CCCC2)ccc1OCC(F)(F)F)Nc1ccc(SC(F)F)cc1	4.2%	-23.8%	-63.1*	3.8%	10.5%	-7.6%

Screening data deposited in PubChem by National Center for Advancing Translational Sciences (NCATS).
